What is called inhibition is the drop in the measured response relative to a control, in per cent.

Among all 330,000 compounds or so, about 1,900 (0.58%) were called active. Not shown: some 4% with an inconclusive outcome. A selection follows. Results with a measured potency or affinity are listed apart. A number with no mark means an inactive call. No stated cut-off is given here; in the data, inconclusive means inhibition above about 70% without an active follow-up result; inactive means below that.

This test is described as follows: M. tuberculosis growth inhibition, HTS (AID 449762).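 Further: bacterial growth assessed after seven days of incubation.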 As to conditions: M. tuberculosis H37Rv growth inhibition, 7H9 media; at 25 µM; hits give high values.
Turning to `COC(=O)C(CCCN1C(=O)c2ccccc2C1=O)(NC(C)=O)c1nnn(C)n1` (configuration not stated), the inhibition was -2.74%. In the case of `COC(=O)c1cccc(-c2noc(-c3ccccc3F)n2)c1`, the inhibition was -2.87%. For `Cc1cccc(NC(=O)c2sccc2-n2cccc2)c1C`, the inhibition was 6.88%. For the compound `Cc1ccc(NC(=O)c2sccc2-n2cccc2)c(Cl)c1`, the inhibition is 4.85%. With `Cc1ccc2cc(CN(c3ccccc3C)S(=O)(=O)c3ccccc3)c(=O)[nH]c2c1`, the inhibition is 11.1%. `CNC(=O)c1ccsc1NC(=O)c1ccccc1`: the inhibition is -14.7%.

With `Nc1sccc1C(=O)c1ccccc1`, the inhibition is -3.41%.

Turning to `COc1ccc(CCNCC(O)COc2ccc(Cl)cc2)cc1OC` (configuration not stated), the inhibition was -0.15%. For the compound `Cc1cc(OCC(O)CNC(C)(C)C)ccc1Cl` (configuration not stated), the inhibition is -5.73%. On to `Cc1cc(C)c(OCC(=O)OCC(=O)NC2CCCCCCC2)c(C)c1`, for which the inhibition was -6.93%. Consider `CCN(CC)S(=O)(=O)c1ccc(C(=O)NNC2=NS(=O)(=O)c3ccccc32)cc1`, for which the inhibition was -5.34%. As to `COc1ccccc1N1CCN(Cc2nc3ccsc3c(=O)[nH]2)CC1`, the inhibition is -2.58%. On to `O=c1[nH]c(CN2CCN(c3ccccc3Cl)CC2)nc2ccsc12`, for which the inhibition was 6.57%. As for `COC(=O)C1=C(c2c(C)noc2C)C[C@@H]2CC[C@H]1N2C(=O)N1CCC(C)CC1`, the inhibition was -12.5%. Take `COc1ccc(-c2nnc(SCc3ccc(C(=O)O)cc3)n2C)cc1OC`: the inhibition was 2.72%. As to `COc1ccc(C(=O)C2CCN(C(=S)NCC3CCCO3)CC2)cc1` (configuration not stated), the inhibition was 0.55%. Consider `CC(C)=CCC[C@](C)(O[C@@H]1O[C@H](CO[C@@H]2OC[C@@H](O)[C@H](O)[C@H]2O)[C@@H](O)[C@H](O)[C@H]1O)C1CC[C@]2(C)C1[C@H](O)CC1[C@@]3(C)CC[C@H](O[C@@H]4O[C@H](CO)[C@@H](O)[C@H](O)[C@H]4O)C(C)(C)C3CC[C@]12C` (some centres not stated), for which the inhibition is 1.5%. For `CC(C)=CCC[C@](C)(O)C1CC[C@]2(C)C1[C@H](O)CC1[C@@]3(C)CC[C@H](O[C@@H]4O[C@H](CO)[C@@H](O)[C@H](O)[C@H]4O[C@@H]4O[C@H](CO)[C@@H](O)[C@H](O)[C@H]4O)C(C)(C)C3CC[C@]12C` (some centres not stated), the inhibition was -2.47%. To `N#Cc1cc(Nc2c(N)nc[nH]c2=O)c([N+](=O)[O-])cc1C#N` belongs -9.11%; to `CCc1ccccc1OCCCOc1ccc(OC)cc1`, 3.7%; to `O=C(COC(=O)c1ccc([N+](=O)[O-])s1)NCc1ccccc1`, 40.3%. For `Cc1[nH]c2ccccc2c1C(=O)COC(=O)c1ccccc1O`, the inhibition is -1.43%. To `CC(C)[C@H](NC(N)=O)C(=O)NNC(=O)COc1cccc(C(F)(F)F)c1` belongs -1.74%; to `CCOC(=O)C(=O)Nc1ccc(OCc2ccccc2)cc1`, 62.7%; to `CC(C)Oc1ccc(NC(N)=O)cc1`, -11.6%. In the case of `CC(C)NC(=O)COc1ccc(OCc2ccccc2)cc1`, the inhibition was -4.33%. To `CCOc1ccc(NC(C)=O)cc1` belongs 3.93%. The figure for `Cc1ccc(S(=O)(=O)n2nc(-n3c(C)ccc3C)c3c(F)cccc32)c2ccccc12` is 11.8%; for `O=C(N/N=C/C=C/c1ccccc1[N+](=O)[O-])c1cccs1` it is -11.8%; for `O=C(N/N=C/C=C/c1ccc([N+](=O)[O-])cc1)c1cccs1` it is 3.01%. Turning to `Cc1noc(NS(=O)(=O)c2ccc(NC(=O)C(C)(C)C)cc2)c1C`, the inhibition was 3.27%. For `C=CCNC(=O)Cc1ccc(S(=O)(=O)N2CCOCC2)s1`, the inhibition is -1.17%. As to `COc1cc(C(C)=O)ccc1OCC(O)Cn1nc(C)c(Br)c1C` (configuration not stated), the inhibition is 3.09%.

Take `NS(=O)(=O)c1ccc(CNC(=O)c2ccc3ccccc3n2)cc1`: the inhibition is 7.68%.

Regarding `O=C(Cc1cn2ccsc2n1)Nc1nc2c(s1)CN(Cc1ccccc1)CC2`, the inhibition is -6%.

On to `O=C(Cc1cn2ccsc2n1)Nc1nc2c(s1)CCCC2`, for which the inhibition is -0.56%. Turning to `COc1ccc(S(=O)(=O)Nc2c3ccccc3nc(=O)n2-c2ccccc2)cc1`, the inhibition was 5.16%. To `O=C1CCC(C(=O)N(Cc2cccs2)C2(C(=O)NC3CCCCC3)CCCCC2)N1` (configuration not stated) belongs 1.48%; to `O=C1C=C(c2ccc(Oc3ccccc3)cc2)C[C@@H](c2ccc(F)cc2)C1`, 24.8%; to `CCOc1ccc(OCCCC(=O)Nc2cc(Cl)ccc2-n2cncn2)cc1`, 9.23%. The figure for `N#CC(C#N)=C1CCc2ccccc2N1` is -3.11%. In the case of `O=C(NCCO)/C(=C\c1ccc([N+](=O)[O-])o1)NC(=O)c1ccccc1`, the inhibition is 59%. `CCCCOC(=O)/C(=C\c1ccc([N+](=O)[O-])o1)NC(=O)c1ccccc1`: the inhibition is -4.98%. For `COc1ccc(C2C(C(=O)Nc3ccccn3)=C(C)Nc3ncnn32)c(OC)c1` (configuration not stated), the inhibition is -4.42%. With `COc1ccc(OC)c(-c2csc(NC(=O)CSc3ccccc3)n2)c1`, the inhibition is -4.32%. On to `COc1ccc(CC(=O)Nc2ccc(S(=O)(=O)Nc3onc(C)c3C)cc2)cc1OC`, for which the inhibition is 5.55%. As to `COc1ccc(NC(=O)COC(=O)CCCc2c[nH]c3ccccc23)cc1`, the inhibition was 37.6%. The figure for `COc1ccc(C2NN=C(c3c[nH]c4ccccc34)C2O)cc1` (configuration not stated) is 4.48%; for `O=C(COC(=O)c1ccc2c(c1)C(=O)N(CCc1ccccc1)C2=O)Nc1ccc(OC(F)F)cc1` it is -2.61%.

Regarding `CCC(CO)(C(=O)OC1C[N+]2(C)CCC1CC2)c1ccccc1` (configuration not stated), the inhibition is -13.2%. As for `OCCN1CCN(Cc2cc(Cl)c3cccnc3c2O)CC1`, the inhibition was 6.31%. The figure for `CCOC(=O)N1CCN(Cc2ccc(O)c3ncccc23)CC1` is 55.4%; for `CC(=O)Nc1ccc(S(=O)(=O)NCCc2c[nH]c3ccc(C)cc23)cc1` it is 0.51%; for `COc1ccc(OCCCCN(C)Cc2ccccc2)cc1` it is 13.7%. With `COc1ccc(CNC(=O)[C@@H]2CC=C[C@@H]3CCN(Cc4ccc(Cl)c(Cl)c4)C(=O)[C@@H]32)cc1`, the inhibition was 18.4%. For `O=C(NNC(=S)Nc1ccccc1)c1ccncc1`, the inhibition is 7.24%. As to `CCOc1ccc(C2c3[nH]c4ccccc4c3CCN2Cc2cccn2-c2ncccn2)cc1` (configuration not stated), the inhibition was 67.7%.

For `COc1cccc(C2c3[nH]c4ccccc4c3CCN2Cc2cccn2-c2ncccn2)c1` (configuration not stated), the inhibition is 2.06%. For `Cc1ccc(CNC(=O)CSCc2cccc(F)c2)cc1`, the inhibition was 12.3%.

Regarding `CNC(=S)N/N=C/c1c(C)nn(-c2ccc(F)cc2)c1Cl`, the inhibition is 6.49%.

`CC1=C(C)CC(C(=O)Nc2nccs2)C(C(=O)O)C1` (configuration not stated): the inhibition was -4.95%. To `S=c1nccc(-c2ccc(Cl)cc2)[nH]1` belongs 54.5%; to `S=c1nccc(-c2ccc3c(c2)CCO3)[nH]1`, 3.97%; to `COc1ccc(C2C(C#N)=C(N)Oc3cc(C)n(Cc4ccncc4)c(=O)c32)cc1` (configuration not stated), -7.68%. Consider `O=C(CCn1cnc2ccccc2c1=O)Nc1ccc2c(c1)OCCO2`, for which the inhibition was -3.32%. As to `CCN(CC)c1ccc2c(Cl)cc(=O)oc2c1`, the inhibition is 5.83%. The figure for `CCN(CC)c1ccc2c(C)c(Cl)c(=O)oc2c1` is -3.19%. With `Cc1nc(C)c(C(=O)OCC(=O)NCc2ccccc2Cl)s1`, the inhibition is 3.01%.

Turning to `CCOC(=O)c1cnc2ccc(OCC)cc2c1N1CCN(C)CC1`, the inhibition is 4.95%. To `CCOC(=O)c1cnc2ccc(OCC)cc2c1N1CCN(c2ccccc2OC)CC1` belongs 63.7%; to `C=CCN(CC(=O)NCc1ccccc1)C(=O)c1csnn1`, -1.06%. `O=C(O)C1CC=CCC1C(=O)NCCCN1CCCC1=O` (configuration not stated): the inhibition was -30.3%. Turning to `Cc1ccc(-c2cc(-c3ccc(C)cc3)[n+](-c3ccc(C(=O)O)cc3)c(-c3ccc(C)cc3)c2)cc1`, the inhibition was 6.26%. `O=[N+]([O-])c1ccc(-[n+]2c(-c3ccccc3)cc(-c3ccccc3)cc2-c2ccccc2)cc1`: the inhibition was 8.42%. On to `O=[N+]([O-])c1ccc2nc(-[n+]3c(-c4ccccc4)cc(-c4ccccc4)cc3-c3ccccc3)[nH]c2c1`, for which the inhibition was 27.2%. Turning to `O=C([O-])c1ccc(-[n+]2c(-c3ccccc3)cc(-c3ccccc3)cc2-c2ccccc2)cc1`, the inhibition was 55.9%. Turning to `O=C(O)c1ccc(-[n+]2c(-c3ccccc3)cc(-c3ccccc3)cc2-c2ccccc2)cc1`, the inhibition is -13.1%. For `Cc1ccc(-c2cc(-c3ccccc3)cc(-c3ccccc3)[n+]2-c2ccc(C(=O)O)cc2)cc1`, the inhibition is -6.06%.

Regarding `CC(C)(C)OC(=O)[C@H](Cc1ccccc1)NC(=O)c1nc[nH]c1C(=O)N[C@@H](CCCCN)C(=O)OC(C)(C)C`, the inhibition is -1.19%.

As for `CC(Cc1ccco1)NC(=O)c1ccc(C(F)(F)F)cc1` (configuration not stated), the inhibition is 4.71%. In the case of `COc1ccc(Cl)cc1NC(=O)NCCN1CCNC1=O`, the inhibition is 0.11%. The figure for `COc1ccc(/C(N)=N/OC(=O)CCCc2ccccc2)cc1OC` is 14.8%. Consider `O=C(O)c1cccc(NC(=O)c2cc(S(=O)(=O)N3CCOCC3)cs2)c1`, for which the inhibition is -7.54%. For `CCOC(=O)N1CCC(N(CCN(C)C)C(=S)Nc2ccccc2OCC)CC1`, the inhibition is 7.57%. To `CC1CCC(NCc2ccco2)CC1` (configuration not stated) belongs -0.39%; to `CCC1=C(OC(=O)N(CC)CC)N2C(=O)OC(=NCCc3c[nH]c4ccccc34)[C@]2(Cc2ccccc2)[C@H]2C1=CC[C@H]1C(=O)N(C)C(=O)[C@H]12`, 68.8%. Turning to `CCC1=C(OC(=O)N(CC)CC)N2C(=O)OC(=NCCc3c[nH]c4ccccc34)[C@]2(Cc2ccccc2)[C@H]2C1=CC[C@H]1C(=O)N(CC)C(=O)[C@H]12`, the inhibition is -7.04%.

The values are drawn from PubChem BioAssay AID449762 (Southern Research Specialized Biocontainment Screening …, 2010).
